# Laboratory results as given in the OligoGym collection.
# Biological target: SLC13A5
# Assay: pooled miR-30 sensor sort-seq; sequence = guide strand
# Conditions: shRNA
# Note: reference of the scale not given here.
row,Sequence,sensor-assay potency score (higher = more potent)
1,TTTAATGAGAGCAAGAGCTGGA,0.762
2,TTGTCTCTCATGTCTGTCTCTT,-0.189
3,TTTAAAATTGAATCTCATGTAA,-0.532
4,TTGCTGTCAGGAAACAACTCGT,-0.663

# Biological target: SLC16A5
# Assay: as above
# Conditions: shRNA
row,Sequence,sensor-assay potency score (higher = more potent)
1,TTGCTGGCCTGGAACTCCCATT,-1.48
2,TTGCAGTTCAGTGAAGAAGATG,-1.64
3,TTCAGTGAAGAAGATGCCGATA,-0.558
4,TTGAGCAGGAGTGCCAGGCTGA,-0.145
5,TAGAAAACATAGCTAAAGTTGT,-0.585
6,TTCTGCAGGGCGTAGAAGCTGC,-0.98
7,TTGCTTGGCCTGCAGTACCGCC,-1.47
8,TTGCTTCCCAGGACCGTCTTTG,-0.623
9,TAACAAAGTAACCTCCTACTTT,0.00812
10,ATGTACACGCAGTAGCCTGTGT,-0.541
11,TAGCTAAAGTTGTTGGTGGCGT,-0.44
12,TTGGCCTGCAGTACCGCCTTTG,-1.15

# Biological target: SLC17A2
# Assay: as above
# Conditions: shRNA
row,Sequence,sensor-assay potency score (higher = more potent)
1,TCTGATGTTAACATGGAGCAGA,-0.539
2,TTTCGCACAGTGATCAATCTGA,0.624
3,ATTAGATAGACCTTGCTGCTGA,0.973
4,ATGAACAGAAATCTGGACCTTT,0.387
5,AAATTGTACAGCTTGCAGCAGC,-0.887
6,TCATAAATCACTGTGAACCATA,-0.911
7,TATGTTAGGATGATGGTGCATA,-0.486
8,TAAACTGACCTGTCCATGCCAT,-0.0582
9,TTATGGGGACAGCTCGTCCAGG,-1.25
10,TTTTTTGCTCCAAATATCCCTG,-0.408

# Biological target: SLC17A8
# Assay: as above
# Conditions: shRNA
row,Sequence,sensor-assay potency score (higher = more potent)
1,TTTTCCATCAACATATACGGTG,-0.405
2,TTTCATTGTAGTATTTCTCTGT,0.732
3,TTTCCATCAACATATACGGTGC,-0.418
4,TACAACGATTGTCATAACCATG,-1.63
5,TTACTTAGACTAACCACGTTGG,-0.0532
6,TAAATCTATAATTTTTTCCGTA,-0.398
7,TATATTATTGTGATTTCCCTGA,0.059
8,TAAGACATCTTCTTTTTGGGAC,0.433
9,TACGGTGCTATTGTTGACCATT,-0.977
10,TTTACTTAGACTAACCACGTTG,-0.016
11,TATGAGGAACACATTCTGCCAT,0.122
12,ATGAGGAACACATTCTGCCATT,-1.42
